Only a sample is shown.
aSyn UTR act: Activators via SNCA 5'UTR binding, MLPCN | AID 1814 | activity score, % (tested at 7.5 µM), hits read low | 7.1% of 300,000 active | alpha-synuclein 5'UTR reporter, activators screen; in the data active = activity score below about -60%
The depositor's hits bear a star.

SMILES	aSyn UTR act
COCCC(=O)N1CCC(C(=O)Nc2ccc(Oc3ccccc3)nc2)CC1	-76.8*
O=C(COc1cc(Cl)c(Cl)cc1Cl)Nc1cccc(O)c1	-90.4*
N#Cc1cn(-c2ccccc2)nc1-c1ccco1	-147.0*
O=[N+]([O-])c1cccnc1NCCNc1ncc(C(F)(F)F)cc1Cl	-178.3*
COc1ccc(/C=N/NC(=O)c2ccc[nH]2)cc1	-147.1*
O=C(N/N=C/c1ccc2c(c1)OCO2)c1cccc(NC(=O)c2ccccc2Cl)c1	-157.9*
Cc1ccc(SCC(=O)c2c(C)nc3ccccn23)cc1	-85.1*
O=Cc1ccc2noc(-c3ccc(Cl)cc3)c2c1	-67.3*
O=C(NC(=S)Nc1cccnc1)c1cc2ccccc2o1	-66.0*
COc1cccc(/C=N/N=C(\N)c2nonc2N)c1O	-105.4*
Cc1cccc(C(=O)Nc2ccc3ccccc3c2)c1	-110.9*
O=C(Cc1ccccc1)n1nc(-c2ccco2)nc1SCc1ccccc1	-70.8*
CSc1nc2ccc(NC(=O)c3ccc(=O)n(C)n3)cc2s1	-69.7*
Cc1c(C(=O)O)cccc1-c1ccc(/C=N/Nc2ccc(Br)cc2)o1	-144.6*
Cc1ccccc1COc1ccc(/C=C(\C#N)C(N)=O)cc1	-105.2*
O=C(CSc1nc2ccccc2o1)Nc1ccc(N2CCOCC2)cc1	-147.0*
CCOC(=O)c1c(C)c(C(=O)NCCc2ccccc2)c(C)n1C	-80.4*
O=C1C2C3C=CC(C4CC34)C2C(=O)N1/N=C/c1c[nH]c2ccccc12 (centres undefined)	-140.7*
CCOC(=O)c1[nH]c2ccccc2c1NC(=S)Nc1cc(C)ccc1C	-87.9*
Cc1ccc(C(=O)Nc2ccnc(-c3cccnc3)n2)cc1	-268.6*
c1ccc(Nc2ccccc2Nc2ccccn2)nc1	-63.0*
Cc1cc(Cl)ccc1OCC(=O)N1CCCCC1	-108.3*
N=c1oc2cc(O)ccc2cc1C(=O)Nc1nc2ccccc2s1	-187.6*
Nc1ccc(OCCc2ccccc2)cc1	-76.4*
Nc1ccc(-c2cc3ccccc3oc2=O)cc1	106.4
SMILES	aSyn UTR act
COC(=O)c1ccc(-c2nc3ccc(C)cc3o2)cc1	-77.4*
COc1ccc(C(=O)/C=C(\C)Nc2ccc3c(c2)OCO3)cc1	-169.5*
O=C(Nc1cccc(-c2cn3c(n2)SCC3)c1)c1ccc2ccccc2n1	-141.0*
Cc1cccc(NC(=O)c2cc(-c3ccc(C)c(C)c3O)n[nH]2)c1	-210.5*
CCCCSc1nc2c(cnn2-c2ccccc2)c(=O)n1N	-118.9*
CCN1C(=O)N/C(=C/c2cc(C)n(Cc3ccccc3)c2C)C1=O	-63.1*
Cc1cc(NC(C)c2ccccc2)n2ncc(-c3ccccc3)c2n1 (centres undefined)	-83.0*
Cc1oc2c(c1C(=O)N1CCC(C)CC1)C(=O)c1ccccc1C2=O	83.4
COc1ccc(C(=O)NCCc2ccccc2)cc1OC	-96.5*
CCn1c(CNc2ccc(OC)cc2)nnc1SCC(=O)N1CCCc2ccccc21	-70.4*
CC(C)c1nnc(NC(=O)c2sc3ccccc3c2Cl)s1	-110.5*
O=C(Nc1ccccn1)c1ccc(Cl)s1	-128.5*
C/C(=N/NC(=O)c1cccs1)c1ccc(N2CCOCC2)cc1	-65.8*
O=C(c1ccco1)N1CCn2c1nc1ccccc12	-123.9*
Cc1ccc2c(Cl)c(C(=O)NCC3CCCO3)sc2c1 (centres undefined)	-137.3*
Cc1ccc(OCC(=O)N2CCOCC2)cc1C	-68.0*
C(=N\Nc1ccc2ccccc2n1)/c1ccc2c(c1)OCCO2	108.4
CCn1cc(C(=O)NC(=S)Nc2ccccc2[N+](=O)[O-])cn1	-94.1*
O=C(Nc1ccccc1)C(=O)Nc1ccc2c(c1)N(C(=O)C1CC1)CCC2	-121.0*
Cc1ccc(-n2c(C)c(C)c3c(NCCO)ncnc32)cc1	-106.6*
c1ccc(CNc2ncnc3c2cnn3-c2ccccc2)cc1	-256.4*
CC(C)c1cc(C(=O)Nc2cccc(C(F)(F)F)c2)no1	-101.7*
Cc1cccc(NC(=O)c2cnc3sccn3c2=O)n1	-115.5*
CC(=O)c1cccc(NC(=O)c2cc(=O)c3ccccc3o2)c1	-62.3*
N/C(=N\OC(=O)C1CCCCC1)c1cccc(Br)c1	-170.4*
SMILES	aSyn UTR act
CC(C)(C)N1C(=O)c2ccc(C(=O)Nc3ccc(O)cc3)cc2C1=O	-87.2*
O=C(Nc1ccc2c(c1)OCO2)N1CCN(c2ccccc2Cl)CC1	-187.4*
O=C(Nc1cccc2ccccc12)c1cnccn1	-96.5*
Cc1ccc(Cl)cc1Nc1nc(-c2sc(NC(=O)c3ccccc3)nc2C)cs1	-94.4*
Cc1cc(/C=C2\C(=O)NN(c3ccccc3)C2=O)c(C)n1-c1ccccc1O	-131.6*
Cc1ccc2[nH]c(-c3cccc(N)c3)cc2c1	-209.2*
Cn1c2ccccc2c2cc(C(=O)N3CCN(CCO)CC3)sc21	-86.4*
C/C(N)=C(/C#N)C(=O)CSc1nnc(Nc2ccccc2C)s1	-77.1*
Cc1ccc(C2=NN3C(C2)c2ccccc2OC32C(=O)Nc3ccccc32)cc1 (centres undefined)	-147.6*
O=C(NCC1CCCO1)c1ccc(N2CCCCC2)nc1 (centres undefined)	-83.1*
O=C(Nc1ccccc1[N+](=O)[O-])C1COc2ccccc2O1 (centres undefined)	-221.5*
O=C1C(Nc2ccccc2)=C(NS(=O)(=O)c2ccccc2)C(=O)c2ccccc21	-74.8*

Screening results deposited in PubChem BioAssay by Broad Institute.
